# According to PubChem BioAssay:
# Unmarked numbers belong to inactive results. Active and inactive are the calls of the source.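 The calls were made as follows: active = normalized viability below 100% at a tested concentration; inactive = the rest.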
# Assay: drug combination growth inhibition, ovarian cancer – cell-based, oncology-focused library, rucaparib conditional, profiling panel (AID 1508598)
# Conditions: patient-derived ovarian cancer cells, CellTiter-Glo viability, 144 h, stronger effect = lower value
# [1] = at 5 µM, OCI-P5x cells, with rucaparib 20 µM, 100% = cells with rucaparib alone
# [2] = at 5 µM, OCI-P5x cells, without rucaparib
# [3] = at 0.000305 µM, OCI-C5x cells, with rucaparib 10 µM, 100% = cells with rucaparib alone
# [4] = at 0.000305 µM, OCI-C5x cells, without rucaparib
# [5] = at 0.000305 µM, OCI-P5x cells, with rucaparib 20 µM, 100% = cells with rucaparib alone
# [6] = at 0.000305 µM, OCI-P5x cells, without rucaparib
# [7] = at 0.00122 µM, OCI-C5x cells, with rucaparib 10 µM, 100% = cells with rucaparib alone
# [8] = at 0.00122 µM, OCI-C5x cells, without rucaparib
# [9] = at 0.00122 µM, OCI-P5x cells, with rucaparib 20 µM, 100% = cells with rucaparib alone
# [10] = at 0.00122 µM, OCI-P5x cells, without rucaparib
# [11] = at 0.00488 µM, OCI-C5x cells, with rucaparib 10 µM, 100% = cells with rucaparib alone
# [12] = at 0.00488 µM, OCI-C5x cells, without rucaparib
# [13] = at 0.00488 µM, OCI-P5x cells, with rucaparib 20 µM, 100% = cells with rucaparib alone
# [14] = at 0.00488 µM, OCI-P5x cells, without rucaparib
# [15] = at 0.0195 µM, OCI-C5x cells, with rucaparib 10 µM, 100% = cells with rucaparib alone
# [16] = at 0.0195 µM, OCI-C5x cells, without rucaparib
# [17] = at 0.0195 µM, OCI-P5x cells, with rucaparib 20 µM, 100% = cells with rucaparib alone
# [18] = at 0.0195 µM, OCI-P5x cells, without rucaparib
# [19] = at 0.0781 µM, OCI-C5x cells, with rucaparib 10 µM, 100% = cells with rucaparib alone
# [20] = at 0.0781 µM, OCI-C5x cells, without rucaparib
# [21] = at 0.0781 µM, OCI-P5x cells, with rucaparib 20 µM, 100% = cells with rucaparib alone
# [22] = at 0.0781 µM, OCI-P5x cells, without rucaparib
# [23] = at 0.313 µM, OCI-C5x cells, with rucaparib 10 µM, 100% = cells with rucaparib alone
# [24] = at 0.313 µM, OCI-C5x cells, without rucaparib
# [25] = at 0.313 µM, OCI-P5x cells, with rucaparib 20 µM, 100% = cells with rucaparib alone
# [26] = at 0.313 µM, OCI-P5x cells, without rucaparib
# [27] = at 1.25 µM, OCI-C5x cells, with rucaparib 10 µM, 100% = cells with rucaparib alone
# [28] = at 1.25 µM, OCI-C5x cells, without rucaparib
# [29] = at 1.25 µM, OCI-P5x cells, with rucaparib 20 µM, 100% = cells with rucaparib alone
# [30] = at 1.25 µM, OCI-P5x cells, without rucaparib
# [31] = at 5 µM, OCI-C5x cells, with rucaparib 10 µM, 100% = cells with rucaparib alone
# [32] = at 5 µM, OCI-C5x cells, without rucaparib
compound,measurement,setting,value
O=C1[C@H](CC[C@H](O)c2ccc(F)cc2)[C@H](c2ccc(O)cc2)N1c1ccc(F)cc1,viability,[1],84.2% (active)
same,viability,[2],94.6% (active)
CO[C@H]1C[C@@H]2CC[C@@H](C)[C@@](O)(O2)C(=O)C(=O)N2CCCC[C@H]2C(=O)O[C@H]([C@H](C)C[C@@H]2CC[C@@H](O)[C@H](OC)C2)CC(=O)[C@H](C)/C=C(\C)[C@@H](O)[C@H](OC)C(=O)[C@H](C)C[C@H](C)/C=C/C=C/C=C/1C,viability,[3],117%
same,viability,[4],111%
same,viability,[5],87.8% (active)
same,viability,[6],75.2% (active)
same,viability,[7],99.6% (active)
same,viability,[8],102%
same,viability,[9],91.5% (active)
same,viability,[10],64.8% (active)
same,viability,[11],94.9% (active)
same,viability,[12],95.5% (active)
same,viability,[13],83.5% (active)
same,viability,[14],62.3% (active)
same,viability,[15],101%
same,viability,[16],95.6% (active)
same,viability,[17],87.8% (active)
same,viability,[18],62.5% (active)
same,viability,[19],103%
same,viability,[20],89.7% (active)
same,viability,[21],92.1% (active)
same,viability,[22],60% (active)
same,viability,[23],107%
same,viability,[24],97.8% (active)
same,viability,[25],94.8% (active)
same,viability,[26],63.9% (active)
same,viability,[27],105%
same,viability,[28],99.2% (active)
same,viability,[29],93.7% (active)
same,viability,[30],61.2% (active)
same,viability,[31],118%
same,viability,[32],107%
same,viability,[1],65% (active)
same,viability,[2],61% (active)
CCOc1ccc(Cc2cc([C@@H]3O[C@H](CO)[C@@H](O)[C@H](O)[C@@H]3O)ccc2Cl)cc1,viability,[3],111%
same,viability,[4],102%
same,viability,[5],94.3% (active)
same,viability,[6],91.9% (active)
same,viability,[7],126%
same,viability,[8],108%
same,viability,[9],96.6% (active)
same,viability,[10],98.1% (active)
same,viability,[11],108%
same,viability,[12],106%
same,viability,[13],105%
same,viability,[14],98.8% (active)
same,viability,[15],117%
same,viability,[16],116%
same,viability,[17],101%
same,viability,[18],107%
same,viability,[19],111%
same,viability,[20],108%
same,viability,[21],106%
same,viability,[22],106%
same,viability,[23],112%
same,viability,[24],118%
same,viability,[25],105%
same,viability,[26],105%
same,viability,[27],111%
same,viability,[28],118%
same,viability,[29],99.3% (active)
same,viability,[30],112%
same,viability,[31],110%
same,viability,[32],121%
same,viability,[1],106%
same,viability,[2],109%
Cc1cc(NC(=O)c2cccc(NC(=O)/C=C/CN(C)C)c2)ccc1Nc1nccc(-c2cccnc2)n1,viability,[3],118%
same,viability,[4],133%
same,viability,[5],111%
same,viability,[6],110%
same,viability,[7],116%
same,viability,[8],132%
same,viability,[9],108%
same,viability,[10],113%
same,viability,[11],140%
same,viability,[12],160%
same,viability,[13],108%
same,viability,[14],107%
same,viability,[15],146%
same,viability,[16],172%
same,viability,[17],104%
same,viability,[18],106%
same,viability,[19],180%
same,viability,[20],183%
same,viability,[21],111%
same,viability,[22],109%
same,viability,[23],172%
same,viability,[24],199%
same,viability,[25],116%
same,viability,[26],112%
same,viability,[27],163%
same,viability,[28],186%
same,viability,[29],103%
same,viability,[30],116%
same,viability,[31],159%
same,viability,[32],194%
same,viability,[1],83.9% (active)
same,viability,[2],108%
COc1cccc2c1C(=O)c1c(O)c3c(c(O)c1C2=O)C[C@@](O)(C(C)=O)C[C@H]3O[C@H]1C[C@H](N)[C@H](O)[C@H](C)O1,viability,[3],118%
same,viability,[4],110%
same,viability,[5],110%
same,viability,[6],105%
same,viability,[7],123%
same,viability,[8],101%
same,viability,[9],99.8% (active)
same,viability,[10],101%
same,viability,[11],125%
same,viability,[12],152%
same,viability,[13],99.2% (active)
same,viability,[14],94.6% (active)
same,viability,[15],198%
same,viability,[16],201%
same,viability,[17],84.2% (active)
same,viability,[18],43% (active)
same,viability,[19],180%
same,viability,[20],105%
same,viability,[21],74.4% (active)
same,viability,[22],26.5% (active)
same,viability,[23],101%
same,viability,[24],5.28% (active)
same,viability,[25],25.9% (active)
same,viability,[26],10.5% (active)
same,viability,[27],2.76% (active)
same,viability,[28],1.21% (active)
same,viability,[29],15.7% (active)
same,viability,[30],5.33% (active)
same,viability,[31],2.96% (active)
same,viability,[32],1.85% (active)
same,viability,[1],4.23% (active)
same,viability,[2],3.15% (active)
